{"source": "PubChem BioAssay AID540325", "about": "(National Center for Advancing Translational Sciences (NCATS), 2011)", "note": "The other results are listed elsewhere or left out. The source made the active and inactive calls.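 The calls were made as follows: active = inhibition at 10 µM of 30% or more; inconclusive = no clear call, values can overlap the other calls; inactive = inhibition at 10 µM under 30%.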"}
{"target": "DNA polymerase beta (Homo sapiens) (UniProt P06746)", "assay": "Inhibitors of DNA Polymerase Beta: Hit Validation in Radiolabeled Extension Assay", "details": "radiolabeled primer extension gel assay, phosphorimager; at 10 µM; stronger effect = higher value", "source_text": "The base excision repair system in human cells is a target for therapeutic modulation of the response to irradiation treatment and DNA-damaging drugs. A key enzyme in this system is the bi-functional DNA polymerase known as DNA polymerase Beta (Pol Beta). […] Using an integrated approach involving discovery of small molecule probes for Pol Beta via HTS and medchem optimization in collaboration with the NIH Chemical Genomics Center, validation by crystallography and kinetics along with cell-based validation experiments, we will test the hypothesis that base excision repair can be strategically modulated in human cells by targeting Pol Beta. Thus, we anticipate the Pol Beta-specific probes emerging from this research will serve as starting points in the development of clinical agents for use in downregulation of DNA base excision repair during therapeutic interventions against cancer. This assay is an orthogonal follow-up assay that looks at radiolabeled primer extension and was carried out by the assay provider. NIH Chemical Genomics Center [NCGC] NIH Molecular Libraries Probe Centers Network [MLPCN] […]\nA primer oligonucleotide is 5'-32P end-labeled using T4 polynucleotide kinase and 32P-[ATP]. […] Percent extension of substrate to product is measured using standard, quantitative phosphoimager analysis."}
{"smiles": "O=C(Nc1ccc(S(=O)(=O)Nc2nccs2)cc1)c1cc(-c2ccncc2)nc2ccccc12", "inhibition": "96.4% (active)"}
